# From the supplement of paper PMC10338343
# ± gives the standard deviation.
# System: MILI (PIWIL2) piRISC loaded with L1MC piRNA (26 nt);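 also: 1 nM active piRISC with 0.1 nM target library at 33 °C single turnover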
# Assay: pre-steady-state target cleavage rate (min^-1); guide: L1MC piRNA 5'p-UAACUAAAUACUAUGCAAGCUGUAGG; higher = faster piRNA-guided slicing of the target
# Settings: auxiliary factor: 500 nM mouse GTSF1
# Summary of the method: (§1)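 Active affinity-purified piRISC carrying one synthetic guide (1 nM) was mixed with a transcribed, DNA-blocked target RNA library […] in HEPES–potassium acetate buffer at 33 °C for 0–8 or 0–960 min, with or without 500 nM GTSF1 partner protein. Uncleaved targets were then sequenced and normalised to depth and to weakly complementary targets. Three trials were pooled, and k3 was capped at 0.0001 min^-1. A burst-and-steady-state fit was applied to obtain the pre-steady-state cleavage rate.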
row,Sequence,pre-steady-state target cleavage rate
1,UCCUGGAACAGCUUGCAUAGUUUAUAGUUA,0.029 ± 0.0097
2,UCCUGGAUGUCGUUGCAUAGUAUUUAGGUUA,0.152 ± 0.033
3,UCCUGGAUGUCCUUGCAUUGUAUUUACUUA,0.0534 ± 0.012
4,UCCUGGAUGUCCUUGCAUAGUAAUUAGUAA,0.0241 ± 0.0076
5,UCCUGCUACUGCUUCCAUAGUAUUUAGUUA,0.0453 ± 0.014
6,UCCUGGAUGUCGAUGCAUUGUAUUUAGUUA,0.0091 ± 0.0037
7,UCCUGGUACAGCUUGCAUUGUAUUUACAAA,0.0165 ± 0.0077
8,UCCUGGAUCAGCUUGCUAUGUAUUUACAAA,0.00475 ± 0.0036
9,UCCUGGAUGUCGUUGCCAUAGUAUUUAGUUA,0.00586 ± 0.0034
10,UCCUGGAUGUCGUAGCAUAGUAUUUAGUAA,0.0538 ± 0.01
11,UCCUGGAUCAGCUUGCAUUGUAUUUACAAA,0.0117 ± 0.005
12,UCCUGGAUCAGGUUGCAUAGUAUUUACUUA,0.117 ± 0.029
13,UCCUGGUACAGCUUGCAAUGUAUUUACAAA,0.00784 ± 0.0049
14,UCCUGGAUCAGCUUGCAUUGUAUUUACUUA,0.146 ± 0.027
15,UCCUGGAUGUCCAUGCAUACUAUUUAGUUA,0.0122 ± 0.0052
16,UCCUGGAUGUCGAAGCAUAGUAUUCUAGUUA,0.0193 ± 0.0065
17,UCCUGGAUGUCGUUGCAUAGUAUUUAGGUA,0.0112 ± 0.0062
18,UCCUCCUACAGCUUGGUUAGUAUUUAGAAA,0.081 ± 0.016
19,UCCUCCUACAGCUUGCAUACAUUUUAGUUA,0.00509 ± 0.0039
20,UCCUGGAUGUCGUUGCAUAGUAUUUAUGUUA,0.137 ± 0.04
21,UCCUGGAUCAGCUUGCAUAGUAUUAUGUAA,0.00562 ± 0.0035
22,UCCUGGAACAGCUACCAUAGUAUUUAGAAA,0.0138 ± 0.0052
23,UCCUGGAACAGCUUGCAUAGUAUAAAGUAA,0.249 ± 0.063
24,UCCUGGAUGUGCUUGCAUACUAUUUAGUAA,0.00943 ± 0.0038
25,UCCUGGAUGUCGUUGCAUAGUAUUUUGUUA,0.194 ± 0.044
26,UCCUGCUACAGCUUGCAUACAUUUUAGUUA,0.0121 ± 0.0061
27,UCCUGGAACUGCUUGCAUAGAAUUUAGUUA,0.0556 ± 0.013

# Same assay, conditions: auxiliary factor: none (no GTSF1)
row,Sequence,pre-steady-state target cleavage rate
1,UCCUGGAUGUCGAACGUAAGUUUUAGUUA,< 0.0001
2,UCCUGGAUGUCGAACCAUGAGUAUUUAGUUA,< 0.0001
3,UCCUGGAUGUCGAUGCAUACUAUUUAGUAA,< 0.0001
4,UCCUGGAUGUCGAAGCAUAGUAUUUGUUA,< 0.0001

# System: EfPiwi piRISC loaded with L1MC piRNA (26 nt)
# Assay: pre-steady-state target cleavage rate (min^-1); auxiliary factor: none (no Gtsf1); guide: L1MC piRNA 5'p-UAACUAAAUACUAUGCAAGCUGUAGG; higher = faster piRNA-guided slicing of the target
# Settings: not given
# Summary of the method: as §1
row,Sequence,pre-steady-state target cleavage rate
1,UCCUGGAAGAGCUUGCAUACUAUUUAGUUA,0.00581 ± 0.0041
2,UCCUGGAUGUCGAACGUAUCUAUUUAGAAA [g4:g10:cont:t1A],< 0.0001
3,UCCUGCUACAGCUUGGAUAGUAUUUACAAA,< 0.0001
4,UCCUGGAUGUCGAACCAUAGUUUUAGUUA,< 0.0001
5,UCCUGGAUGUCGAAGGAUAGUAUUAAGUUA,< 0.0001
6,UCCUGGAUGUCGAACCAUUCAAUUUAGUUA,< 0.0001
7,UCCUGGAUGUCGAACGUUAGUAUUUAGAUA,< 0.0001
8,UCCUGGAUGUCGAACGUUAGUAUCUAGUUA,< 0.0001

# System: EfPiwi piRISC loaded with L1MC piRNA (26 nt)
# Assay: pre-steady-state target cleavage rate (min^-1); auxiliary factor: 500 nM Ephydatia muelleri Gtsf1; guide: L1MC piRNA 5'p-UAACUAAAUACUAUGCAAGCUGUAGG; MIWI and MILI are mouse PIWI proteins and EfPiwi is from a freshwater sponge; tags in brackets are library labels; higher = faster piRNA-guided slicing of the target
# Settings: not given
# Summary of the method: as §1
row,Sequence,pre-steady-state target cleavage rate
1,UCCUGGAAGAGCUUGCAUACUAUUUAGUUA,0.00438 ± 0.0026
2,UCCUGGAUGUCGAACGUAUCUAUUUAGAAA [g4:g10:cont:t1A],< 0.0001
3,UCCUGCUACAGCUUGGAUAGUAUUUACAAA,0.00306 ± 0.0026
4,UCCUGGAUGUCGAACCAUAGUUUUAGUUA,< 0.0001
5,UCCUGGAUGUCGAAGGAUAGUAUUAAGUUA,< 0.0001
6,UCCUGGAUGUCGAACCAUUCAAUUUAGUUA,< 0.0001
7,UCCUGGAUGUCGAACGUUAGUAUUUAGAUA,< 0.0001
8,UCCUGGAUGUCGAACGUUAGUAUCUAGUUA,< 0.0001
